# Rows were chosen to be rich in hits. Some 19% of all compounds tested hit in one or more screens of this group.
# DT40 TDP1 CPT – growth inhibition of DT40 Tdp1-/-;hTDP1 cells with camptothecin (screen for TDP1 inhibitors); chicken DT40 Tdp1-/-;hTDP1 cells + 20 nM CPT, ATP luminescence, 48 h; Potency, µM (doses to about 46.2 µM), for inactives: top-dose activity change, negative = growth inhibition, hits mostly inhibitors; hit rate 12% among 420,000; note: potency is the fitted concentration of half-maximal effect; % is set by controls: 0 for no effect and ±100 for the full control effect; nearly all actives have a fitted effect of over 55% in size
#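 Cell growth measured by CellTiter-Glo luminescence after a minimum 48 h, 37 C compound exposure with 20 nM CPT in Tdp1-knockout DT40 cells stably expressing hTDP1, seeded 400/well; qHTS titration format.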
# S-ASM inh – human S-ASM enzyme inhibition; P17405; placental ASM, HMU-PC fluorogenic substrate, 60 min; Potency, µM (doses to about 57.5 µM), inactives show at the highest dose activity change, negative = inhibition, usual class: inhibitors; hit rate 0.006% among 340,000; AID 504937; note: potency is the fitted concentration of half-maximal effect
# Target sequence (P17405 47-631 limits assumed): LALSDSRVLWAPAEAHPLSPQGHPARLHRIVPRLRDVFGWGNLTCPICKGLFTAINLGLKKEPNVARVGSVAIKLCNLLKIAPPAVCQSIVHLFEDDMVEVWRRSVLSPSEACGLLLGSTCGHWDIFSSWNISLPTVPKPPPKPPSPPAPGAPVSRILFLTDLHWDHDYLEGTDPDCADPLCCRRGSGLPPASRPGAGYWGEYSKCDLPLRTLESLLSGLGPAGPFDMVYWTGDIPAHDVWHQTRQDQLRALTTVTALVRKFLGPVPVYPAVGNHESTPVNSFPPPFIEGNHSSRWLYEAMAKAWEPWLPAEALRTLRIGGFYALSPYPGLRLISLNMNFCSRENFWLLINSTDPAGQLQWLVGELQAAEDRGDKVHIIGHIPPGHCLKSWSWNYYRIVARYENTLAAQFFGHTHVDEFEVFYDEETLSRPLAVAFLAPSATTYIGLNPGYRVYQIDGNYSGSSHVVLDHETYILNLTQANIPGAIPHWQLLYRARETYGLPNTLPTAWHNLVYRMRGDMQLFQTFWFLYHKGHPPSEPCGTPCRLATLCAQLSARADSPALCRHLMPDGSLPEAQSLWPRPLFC
#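 Steps: dispense placental human ASM, pin compound, wait 10 min at room temperature, add HMU-PC0 substrate at 9 uM final, incubate 60 min at 37 °C, add stop solution raising pH to 10, read fluorescence.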
# IL-1B inflam inh – inhibitors of inflammasome signaling (IL-1 beta secretion). hit rate 4.7% among 360,000. AID 743279. activity change, % at 57.5 µM. THP-1 LPS/ATP IL-1B secretion, AlphaLISA, 16 h; active compounds read low; in the data active = activity change below about -50%; inconclusive = mostly about -30% to -49%; note: % is set by controls: 0 for no effect and ±100 for the full control effect
#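 Secreted IL-1B measured by AlphaLISA bead assay after 16 h compound exposure of THP-1 cells; compounds (final up to 57.5 uM) added 1 h before LPS (250 ng/mL) and ATP (1.25 mM) stimulation; lower signal means less secretion.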
# TGFb inhibitor – TGF-b pathway inhibition | HepG2 CAGA-GFP TGF-b/SMAD3 reporter, GFP fluorescence, 18 h; TGF-beta stimulated, 500 pg/mL final | Potency, µM (top dose mostly 46.1 µM), without a hit: at the top dose activity, negative = inhibition, hits mostly inhibitors | hit rate 1.2% among 410,000; note: potency is the fitted concentration of half-maximal effect; % is set by controls: 0 for no effect and ±100 for the full control effect; nearly all actives have a fitted effect of over 65% in size
#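 TGF-beta reporter screen: HEPG2 CAGA-GFP, 1% FBS, 500 pg/mL TGF-beta final, 18 h; per-cell GFP summed per well; curves fitted and categorized by class.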
# TDP1 cell noCPT – qHTS for Inhibitors of human tyrosyl-DNA phosphodiesterase 1 (TDP1): qHTS in cells in absence of CPT | DT40 Tdp1-/- hTDP1 cells, no CPT, ATP luminescence, 48 h | Potency, µM (highest dose often 46.2 µM), for inactives: top-dose activity change, negative = growth inhibition, usual class: inhibitors | hit rate 15% among 420,000 | AID 686978, 2013; note: potency is the fitted concentration of half-maximal effect; % is set by controls: 0 for no effect and ±100 for the full control effect; nearly all actives have a fitted effect of over 55% in size
#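 A cellular qHTS used chicken DT40 cells lacking endogenous Tdp1 but carrying stably transfected human TDP1. Compounds were applied without camptothecin, and cell growth kinetics were judged by ATP-dependent luminescence after ≥48 hr.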
# HepG2 tox – counter-screen for TGF-b inhibitors: cytotoxicity in HepG2 cells. AID 588856. hit rate 0.76% among 410,000. HepG2 CAGA-GFP viability, ATP luminescence, 18 h. Potency, µM (titrated, usually from 46.1 µM), for the others: top-dose activity change, negative = cytotoxicity, usual class: cytotoxic; note: potency is the fitted concentration of half-maximal effect
#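 HepG2 CAGA-GFP cells (1000/well, DMEM with 1% FBS) received compound, then TGF-beta at 500 pg/mL final, and were incubated 18 hours at 37 degrees C. Viability was read by CellTiter-Glo luminescence. Media-only wells were set as complete cell-killing and DMSO as no toxicity.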
# The depositor's hits bear a star; i = inactive; ? = inconclusive; . = not tested or not shown; [ ] = remark or other dose. Unless noted, calls come from the whole dose curve; as a rule, active = well fitted curve in the direction sought with a large enough effect; inconclusive = small, poorly fitted or top-dose-only effect, or another doubt; inactive = no such curve, though single readings can be large; an effect the other way counts as inactive or inconclusive.
SMILES,DT40 TDP1 CPT,S-ASM inh,IL-1B inflam inh,TGFb inhibitor,TDP1 cell noCPT,HepG2 tox
COc1ccc(-c2nn(-c3ccccc3)cc2/C=N/NC(=O)c2ccc(Br)o2)cc1,21µM*,-5%,-12,9%,21µM*,-13%
Cc1cc(C)c(C#N)c(Cl)n1,10%,-2%,20,1%,3%,-3%
Cc1cc(C)n2nc(SCc3c(F)cccc3Cl)nc2n1,?,1%,-5,5%,26µM*,-15%
Cc1cc(C)nc(N=Nc2c(O)n(Cc3ccc(Cl)cc3)c3ccccc23)n1,?,?,6,0%,18µM*,2%
CNc1cc(F)nc(F)n1,18µM*,19%,-12,-13%,16µM*,-4%
COC(=O)C1=C(C)NC(C)=C(C(=O)OC)C1c1ccc(-c2cc(Cl)ccc2Cl)o1,2%,4%,-68*,-15%,-25%,-3%
Cc1ccc(S(=O)(=O)N2CCCCC2)cc1C(=O)N(C)CCOc1ccccc1,-25%,-1%,1,-11%,-13%,4%
CCn1c2ccccc2c2cc(NC(=O)CNCC3CCCO3)ccc21 (stereo unspecified),?,1%,-52*,21%,?,-2%
COc1ccc(C(c2c(C)[nH][nH]c2=O)c2c(C)[nH][nH]c2=O)cc1Br,-6%,1%,-29,-11%,?,-24%
S=C1NC2(CCCCC2)Nc2ccccc21,?,-2%,12,-10%,?,-7%
Cn1c2ccccc2c(=O)c2ccc(-c3ccc4c(c3)OCO4)cc21,?,i,-8,-24%,13µM*,-35%
O=C(Nc1ccccc1)c1ccc(S(=O)(=O)NCC2CCCO2)cc1 (stereo unspecified),-26%,-5%,9,-15%,-23%,-2%
COc1ccc(CN2CCCN(S(=O)(=O)c3ccc(Br)cc3)CC2)cc1,?,1%,-71*,?,18µM*,-24%
CC(C)[C@H](NC(=O)c1cccc(S(=O)(=O)N2CCOCC2)c1)C(=O)Nc1nc2ccccc2s1,?,-4%,-54*,-30%,?,5%
Cc1ccc(S(=O)(=O)N2CCOCC2)cc1C(=O)N(C)CCOc1ccc(Cl)cc1,?,-1%,-16,-30%,16µM*,-61%
O=C(CCCC(=O)N(CC(=O)NC1CCCCC1)c1ccccc1F)Nc1ccccn1,?,1%,-6,-5%,?,2%
Cc1ccccc1C(=O)N1CC/C(=N\OS(=O)(=O)O)c2ccc(Cl)cc21,-24%,.,.,.,-3%,.
COC(c1ccc2c(c1)CN(C(=O)Cn1nc(C)c3ccccc3c1=O)CCO2)C1CCCCC1 (stereo unspecified),-2%[9.04 µM],.,.,.,-17%,.
O=C(CCNC(=O)c1ccc(Cl)cc1)NNC(=O)c1ccc(F)cc1,12%,1%,20,0%,16%,-3%
Cc1ccsc1C(=O)N(C)CC(=O)Nc1ccccc1Br,-2%,-6%,-3,3%,-16%,6%
CCOc1nc(SCCOc2ccc(C)cc2)nc(N(C)C)n1,-25%,-10%,-5,1%,?,11%
Cc1ccc(S(=O)(=O)Nc2ccc3oc(=O)sc3c2)c(C)c1,?,-7%,16,3%,?,-21%
COc1ccc(COC(=O)C2CC(=O)N(Cc3ccc(C)cc3)C2)cc1 (stereo unspecified),-20%,5%,0,-33%,-16%,1%
COc1cc2c(cc1OC)C(c1cc(OC)c(OC)cc1[N+](=O)[O-])N(C(C)=O)CC2 (stereo unspecified),-17%,-2%,-19,13%,-24%,-8%
COc1cc(C(=O)N/N=C/c2ccc(OC(=O)c3ccccc3)c(OC)c2)ccc1O,-30%,-21%,i,-10%,-20%,-1%
CC(C)(C)n1cnc2cc(NS(=O)(=O)c3ccccc3)ccc21,-27%,2%,-7,11%,?,0%
